Screening data (PubChem BioAssay)
The full list was thinned out, with hits kept by preference.
Pf Dd2 growth: inhibitors of Plasmodium falciparum Dd2 growth; Potency, µM (top dose mostly 28.9 µM), for inactives: at the top dose activity, negative = inhibition, actives largely listed as inhibitors; AID 1347417; hit rate 4.3% among 120,000; P. falciparum Dd2 growth, SYBR Green, 72 h; active = well fitted inhibition curve with a large enough effect;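 note: plate controls were DMSO vehicle for no effect and reference drug for full effect; nearly all actives have a fitted effect of over 65% in size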
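Readout: SYBR Green fluorescence, 485 nm excitation, 535 nm emission, after ~16 h lysis at 37C. Before that, Dd2-infected red cells (2.5% hematocrit) grew 72 h with compound, 29 uM top final concentration.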
* = called active by the depositor; [ ] = remark or other dose. Potency is the fitted concentration of half-maximal effect.

Cc1noc(C)c1S(=O)(=O)N1CCC2(CC1)C(=O)NN=C2C1CC1 was read as Pf Dd2 growth 30%.
COc1nccc(N2CCC(CC(=O)NCCCN3CCC(C)CC3)CC2)n1 was read as Pf Dd2 growth -8%.
CN1C(=O)C2(CCN(C(=O)CCCS(N)(=O)=O)CC2)c2ccccc21 was read as Pf Dd2 growth 4%.
COc1cccc(Nc2ncc(-c3c(C)noc3C)c3c2OCC3)c1 was read as Pf Dd2 growth 5%[44.1 µM].
CCN1C(=O)C2CC3(CCN(S(=O)(=O)c4cccc(OC)c4)CC3)CN2C1=O (centres undefined) was read as Pf Dd2 growth -22%.
Screening CCc1cccc(NC(c2ccccc2)c2nnc(-c3ccccc3F)o2)c1 (centres undefined) returned Pf Dd2 growth 11µM*.
CC(C)N[C@@H]1CC[C@@H]1NC(=O)c1ccccc1OC(F)(F)C(F)F was read as Pf Dd2 growth 7.9µM*.
For CCc1ccc(S(=O)(=O)c2cn(Cc3ccc(OC)cc3)c3cc(OC)c(OC)cc3c2=O)cc1 the results were Pf Dd2 growth 11µM*.
Screening CC(C)NC(=O)N[C@H]1C[C@@H](C(=O)N[C@H](Cc2c[nH]c3ccccc23)C(N)=O)N(C(=O)c2cccn2C)C1 returned Pf Dd2 growth 8%.
For COc1cc2c(cc1OC)C(COc1cc(C)cc(C)c1)N(C(=O)c1ccc(S(=O)(=O)N3CCCC3)cc1)CC2 (centres undefined) the results were Pf Dd2 growth 3.2µM*.
Screening CC(=O)N1CCC2(CC1)C(=NC1CCCC1)NC(=O)N2c1cc(F)cc(F)c1 returned Pf Dd2 growth -9%.
`CCS(=O)(=O)c1ncc(N(Cc2ccco2)Cc2sccc2C)c(C(=O)Nc2cc(C)ccc2C)n1` gave Pf Dd2 growth 5.6µM*.
O=C(NCc1cc2n(n1)CCNC2)C(c1ccccc1)C1CCCC1 (centres undefined) was read as Pf Dd2 growth -30%.
Screening O=C(CC1CNCCO1)N1CCN(C(=O)c2ccccc2)CC1 (centres undefined) returned Pf Dd2 growth -3%.
Cn1cc(-c2ccccc2)cc1C(=O)O was read as Pf Dd2 growth inactive.
Cc1nc(NCC2CC2)ncc1C(=O)O was read as Pf Dd2 growth 12%.
Screening Cc1ccc(C)c(Cn2cc(S(=O)(=O)c3ccc(Cl)cc3)c(=O)c3cc(F)ccc32)c1 returned Pf Dd2 growth inactive.
For O=C(Nc1ccc(Cl)cc1)N1CCC2(C1)C(=O)N(CCc1ccccc1)c1ccccc12 (centres undefined) the results were Pf Dd2 growth 4.5µM*.
Screening O=C1CC(c2ccccc2)N(C(=O)CNC(=O)c2c[nH]c3ccccc23)CCCCCN1 (centres undefined) returned Pf Dd2 growth inactive.
Screening COc1ccc(-c2n[nH]c3c2CC(=O)N(Cc2ccccn2)C3)cn1 returned Pf Dd2 growth 7%[44.1 µM].
`O=C(Cn1nc2c(cc1=O)CCCC2)NCCc1nc2ccccc2[nH]1` gave Pf Dd2 growth 4%.
For O=C([C@H]1C[C@H](Oc2ccccc2)CN1C(=O)C1CCC1)N1CCOCC1 the results were Pf Dd2 growth 10%.
`COc1ccc(Cn2c(C3CCN(C(=O)c4sccc4C)CC3)n[nH]c2=O)cc1` gave Pf Dd2 growth -14%.
For COCC1CN(C2CCC2)CC12CCN(C(=O)c1cccc(C#N)c1)CC2 (centres undefined) the results were Pf Dd2 growth -23%.
Screening O=c1c2nc(-c3cccc(C(F)(F)F)c3)ccc2ncn1Cc1ccccn1 returned Pf Dd2 growth -8%[44.1 µM].
CN(C)c1ccc(C(=O)N[C@H]2C[C@@H](c3nc(-c4ccc5c(c4)OCO5)no3)N(C)C2)cc1 was read as Pf Dd2 growth inactive.
`O=C1CO[C@H](c2ccc(NC(=O)C3CCCCC3)cc2)[C@@H](CO)N1` gave Pf Dd2 growth 14%[44.1 µM].
Cc1cc(C(=O)N[C@H](C)c2onc(-c3cccnc3)c2C(=O)O)nn1C was read as Pf Dd2 growth -8%[44.1 µM].
CCN(CCNC(=O)c1cc2c(s1)CN(C1CC1)C2)c1cccc(C)c1 was read as Pf Dd2 growth -27%.
O=C(NCc1ccccc1-n1ccnc1)C1CC(=O)N(Cc2cccnc2)C1 (centres undefined) was read as Pf Dd2 growth 8%.
`C=Cc1cccc(-c2nccn2-c2cccc(CN)c2)c1` gave Pf Dd2 growth -28%.
For CC(=O)N[C@@H]1CN(C(=O)CCCS(N)(=O)=O)C[C@H]1c1ccc(C)cc1 the results were Pf Dd2 growth -2%.
For COc1ccc(C)cc1NC(=O)CC(=O)Nc1ccc2nc3n(c(=O)c2c1)CCCCC3 the results were Pf Dd2 growth -13%.
COCCOC1CCOC2(CCN(C(=O)c3ccsc3)CC2)C1 (centres undefined) was read as Pf Dd2 growth -16%.
`COc1cc(C2Nc3c(C)cc(C)cc3-c3cc(C)nn32)cc(OC)c1O` (centres undefined) gave Pf Dd2 growth -4%.
